Measured values taken from PubChem BioAssay (Tox21).
Records with an inconclusive call do not appear. Where a call stands in place of a potency, no number is given. Values without a mark were called inactive. Active and inactive are the calls of the source. Unless noted, calls come from the whole dose curve; as a rule, active = well fitted curve in the direction sought with a large enough effect in the repeat runs; inconclusive = weak or mixed curves; inactive = no such curve, though single readings can be large; an effect the other way counts as inactive or inconclusive.

How the values were obtained:
[1] = qHTS assay to identify aromatase inhibitors - cell viability counter screen (AID 743084);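 note: cells stimulated with testosterone during compound exposure; nearly all actives have a fitted effect of over 55% in size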; note: potency is the fitted concentration of half-maximal effect
[2] = qHTS assay to identify small molecule that activate the aryl hydrocarbon receptor (AhR) signaling pathway - cell viability counter screen (AID 743086); note: nearly all actives have a fitted effect of over 45% in size; note: potency is the fitted concentration of half-maximal effect
Procedure, shortened: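 HepG2-AhR-luc (HG2L7.5c1) cells, 4000/well, treated 24 h at 37 C with compound; viability measured as CellTiter-Fluor fluorescence after 30 min in the same wells as the luciferase read.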

[3] = target: Peroxisome proliferator-activated receptor gamma (Homo sapiens) (UniProt P37231); test: qHTS assay to identify small molecule agonists of the peroxisome proliferator-activated receptor gamma (PPARg) signaling pathway (AID 743094; active = well fitted activation curve with a large enough effect in the signal ratio in the repeat runs, not every such curve was filed as active; the % refers to the signal ratio)
Procedure, shortened: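 Compounds dissolved in DMSO were added to PPARg UAS-bla HEK293H cells for 17 h at 37C, and reporter expression was quantified by fluorescence intensity after 1 h with LiveBLAzer B/G FRET substrate.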

[4] = qHTS assay to identify small molecule phospholipidosis (PLD) inducers (AID 1259344; active = well fitted curve in the direction sought with a large enough effect; an effect the other way counts as inactive or inconclusive; note: potency is the fitted concentration of half-maximal effect)
Procedure, shortened: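 HepG2 cells, 900/well, treated with compound plus LipidTOX Red for 24 h at 37 C; amiodarone positive and DMSO negative controls. Fixed with paraformaldehyde/Hoechst, then high-content imaging scored LipidTOX pit count and integrated intensity per well and per cell.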

[5] = target: Aryl hydrocarbon receptor (Homo sapiens) (UniProt P35869); test: qHTS assay to identify small molecule that activate the aryl hydrocarbon receptor (AhR) signaling pathway (AID 743085); note: nearly all actives have a fitted effect of over 15% in size; note: potency is the fitted concentration of half-maximal effect;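 for activation: HG2L7.5c1 human HepG2 liver cells with stably integrated DRE-driven firefly reporter; series mostly up to about 70 µM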
Procedure, shortened: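 Cell line HG2L7.5c1 (human hepatoma, 20× DRE-luc). Plated, 5 h 37C, compound/DMSO added, 24 h 37C. CellTiter-Fluor 30 min 37C → fluorescence; then ONE-Glo 30 min RT → luminescence.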

[6] = target: Nuclear receptor subfamily 1 group I member 2 (Rattus norvegicus) (UniProt Q9R1A7); test: Rat pregnane X receptor (rPXR) activation by small molecules, qHTS assay (AID 1346983); settings: rPXR luciferase reporter cells, One-Glo luminescence, 24 h; max activation: stronger effect = higher value; note: nearly all actives have a fitted effect of over 20% in size
Procedure, shortened: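 Cell-based rPXR activation assay: rPXR cells, 2,000 per well, rested 5hr at 37 C, then exposed to compounds in DMSO for 24 hr at 37 C. Luciferase activity read by One-Glo luminescence after 30 min at room temperature.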

[7] = target: Nuclear receptor subfamily 1 group I member 2 (Homo sapiens) (UniProt O75469); test: CYP3A4 induction through human pregnane X receptor (PXR) by small molecules, qHTS assay (AID 1346984); note: nearly all actives have a fitted effect of over 40% in size; note: potency is the fitted concentration of half-maximal effect
Procedure, shortened: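 Readings come from a luciferase reporter: DPX-2 cells, which are HepG2 cotransfected with PXR and a CYP3A4-promoter construct, were exposed to test compounds for 24 h at 37C before One-Glo detection.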

[8] = target: Nuclear receptor subfamily 1 group I member 2 (Homo sapiens) (UniProt O75469); test: Human pregnane X receptor (PXR) activation by small molecules, qHTS assay (AID 1346985); note: nearly all actives have a fitted effect of over 40% in size; note: potency is the fitted concentration of half-maximal effect
Procedure, shortened: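 DPX-2 cells (HepG2 co-transfected with a PXR response element and a CYP3A4-promoter luciferase construct) were seeded at 2,000 per well, rested 5 hr at 37C, then exposed to DMSO-dissolved compounds for 24 hr. Activation was read as luciferase luminescence.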

Sequence of Peroxisome proliferator-activated receptor gamma (Homo sapiens) (P37231 whole entry, looked up): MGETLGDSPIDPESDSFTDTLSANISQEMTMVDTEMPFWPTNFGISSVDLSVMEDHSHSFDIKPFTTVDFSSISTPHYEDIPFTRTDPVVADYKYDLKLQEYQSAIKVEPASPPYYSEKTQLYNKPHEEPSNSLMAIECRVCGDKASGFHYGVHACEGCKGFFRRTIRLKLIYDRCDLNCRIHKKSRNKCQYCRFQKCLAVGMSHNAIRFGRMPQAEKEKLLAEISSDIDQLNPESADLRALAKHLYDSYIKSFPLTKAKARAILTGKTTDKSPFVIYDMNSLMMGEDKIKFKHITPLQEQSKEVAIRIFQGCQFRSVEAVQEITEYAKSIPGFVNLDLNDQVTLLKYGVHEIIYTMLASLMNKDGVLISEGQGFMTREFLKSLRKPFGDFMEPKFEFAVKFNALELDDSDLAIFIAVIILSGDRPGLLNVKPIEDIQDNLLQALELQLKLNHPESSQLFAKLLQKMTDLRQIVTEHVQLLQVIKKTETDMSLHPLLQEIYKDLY
Sequence of Nuclear receptor subfamily 1 group I member 2 (Rattus norvegicus) (Q9R1A7 whole entry, looked up): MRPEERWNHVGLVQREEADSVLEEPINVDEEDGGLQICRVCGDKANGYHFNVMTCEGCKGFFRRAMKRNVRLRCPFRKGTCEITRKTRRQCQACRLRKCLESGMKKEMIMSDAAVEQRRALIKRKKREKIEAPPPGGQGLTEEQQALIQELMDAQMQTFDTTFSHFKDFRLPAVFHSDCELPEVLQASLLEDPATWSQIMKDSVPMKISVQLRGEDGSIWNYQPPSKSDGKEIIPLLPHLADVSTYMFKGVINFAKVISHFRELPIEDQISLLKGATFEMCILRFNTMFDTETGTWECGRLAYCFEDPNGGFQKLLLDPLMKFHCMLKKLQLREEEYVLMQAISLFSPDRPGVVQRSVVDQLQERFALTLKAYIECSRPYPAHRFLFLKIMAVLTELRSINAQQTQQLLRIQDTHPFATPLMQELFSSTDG
Sequence of Aryl hydrocarbon receptor (Homo sapiens) (P35869 whole entry, looked up): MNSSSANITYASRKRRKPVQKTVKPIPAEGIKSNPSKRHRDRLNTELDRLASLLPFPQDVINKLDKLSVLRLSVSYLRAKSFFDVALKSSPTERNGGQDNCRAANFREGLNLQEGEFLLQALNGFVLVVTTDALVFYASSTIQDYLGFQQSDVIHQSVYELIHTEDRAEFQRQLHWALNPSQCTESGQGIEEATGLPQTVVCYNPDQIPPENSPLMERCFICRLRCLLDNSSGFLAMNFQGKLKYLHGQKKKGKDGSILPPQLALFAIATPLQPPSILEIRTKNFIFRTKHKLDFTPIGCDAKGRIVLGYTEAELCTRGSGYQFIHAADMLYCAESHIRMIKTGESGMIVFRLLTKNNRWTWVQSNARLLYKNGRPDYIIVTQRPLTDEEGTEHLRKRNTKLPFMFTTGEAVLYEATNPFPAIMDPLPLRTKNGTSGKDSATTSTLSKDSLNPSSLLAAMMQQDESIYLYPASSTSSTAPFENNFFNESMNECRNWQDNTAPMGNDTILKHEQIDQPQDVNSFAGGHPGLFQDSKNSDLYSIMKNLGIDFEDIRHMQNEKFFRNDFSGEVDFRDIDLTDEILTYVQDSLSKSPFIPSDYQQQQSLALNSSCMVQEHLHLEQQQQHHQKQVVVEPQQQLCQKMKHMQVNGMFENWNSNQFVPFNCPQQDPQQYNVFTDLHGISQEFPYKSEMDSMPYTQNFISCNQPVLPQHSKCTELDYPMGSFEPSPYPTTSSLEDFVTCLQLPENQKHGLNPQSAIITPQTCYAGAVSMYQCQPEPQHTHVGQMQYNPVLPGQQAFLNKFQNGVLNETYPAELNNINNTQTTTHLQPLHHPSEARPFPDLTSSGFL

## CC[C@H]1OC(=O)[C@H](C)[C@@H](O[C@H]2C[C@@](C)(OC)[C@@H](O)[C@H](C)O2)[C@H](C)[C@@H](O[C@@H]2O[C@H](C)C[C@H](N(C)C)[C@H]2O)[C@](C)(O)C[C@@H](C)[C@@H]2N[C@@H](COCCOC)O[C@@H]([C@H]2C)[C@]1(C)O
[1]
  Potency: inactive
[2]
  Potency: inactive
[3]
  Potency: inactive
[4]
  Potency: inactive

## Nc1ccn(C[C@@H](CO)OCP(=O)(O)O)c(=O)n1
[1]
  Potency: inactive
[5]
  Potency: inactive
[2]
  Potency: inactive
[3]
  Potency: inactive
[4]
  PLD induction: -2.23% [at 7.66 µM]

## CN1CCN(CCCN2c3ccccc3Sc3ccccc32)CC1
[5]
  Potency: inactive
[3]
  Potency: inactive
[4]
  Potency: inactive

## CC1(S(=O)(=O)O)CC(=O)c2ccccc2C1=O (centres undefined)
[5]
  Potency: 10.6 µM (active)
[4]
  Potency: inactive

## CCOC(=O)[C@H](CCc1ccccc1)N[C@@H](C)C(=O)N1CC2(C[C@H]1C(=O)O)SCCS2
[1]
  Potency: inactive
[2]
  Potency: inactive
[3]
  Potency: inactive
[4]
  Potency: inactive

## CC(=O)O[C@H]1CC[C@@]2(C)C(=CC[C@@H]3[C@@H]2CC[C@]2(C)C(c4cccnc4)=CC[C@@H]32)C1
[1]
  Potency: inactive
[2]
  Potency: inactive
[3]
  Potency: inactive
[4]
  Potency: inactive

## COC(=O)C1=C(C)NC(C)=C(C(=O)O[C@H]2CCN(Cc3ccccc3)C2)[C@H]1c1cccc([N+](=O)[O-])c1
[5]
  Potency: inactive
[2]
  Potency: 29.8 µM (active)
[4]
  Potency: inactive

## CN(C)CCC=C1c2ccccc2C(C)(C)c2ccccc21
[1]
  Potency: inactive
[5]
  Potency: inactive
[6]
  max activation: 6.91%
[7]
  Potency: 22.4 µM (active)
[8]
  Potency: 25.1 µM (active)

## CNCC(O)c1ccc(OC(=O)C(C)(C)C)c(OC(=O)C(C)(C)C)c1 (centres undefined)
[1]
  Potency: inactive
[5]
  Potency: inactive
[2]
  Potency: inactive
[3]
  Potency: inactive
[6]
  max activation: 0.121%
[7]
  Potency: inactive
[8]
  Potency: inactive

## COc1ccc(C(=O)Nc2ccccc2CCC2CCCCN2C)cc1 (centres undefined)
[5]
  Potency: inactive
[3]
  Potency: inactive
[4]
  Potency: inactive

## CCC(=O)O[C@H]1CC[C@H]2[C@@H]3CCc4cc(O)ccc4[C@H]3CC[C@]12C
[1]
  Potency: inactive
[2]
  Potency: inactive
[3]
  Potency: inactive
[4]
  Potency: inactive

## COc1cc2[nH]c(C)c(CCN3CCN(c4ccccc4)CC3)c2cc1OC
[5]
  Potency: inactive
[3]
  Potency: inactive
[4]
  Potency: inactive

## C[C@@H]1CCC2[C@@H](C)[C@@H](O)O[C@@H]3O[C@@]4(C)CC[C@@H]1[C@@]23OO4 (some centres undefined)
[6]
  max activation: -10.7%
[7]
  Potency: inactive
[8]
  Potency: inactive

## C[C@@H](O)[C@H]1C(=O)N2C(C(=O)[O-])=C(SC3Cn4cnc[n+]4C3)[C@H](C)[C@H]12 (some centres undefined)
[1]
  Potency: inactive
[5]
  Potency: inactive
[2]
  Potency: inactive
[3]
  Potency: inactive
[6]
  max activation: 0.401%
[7]
  Potency: inactive
[8]
  Potency: inactive

## Cc1ccc(/C(=C\CN2CCCC2)c2cccc(/C=C/C(=O)O)n2)cc1
[2]
  Potency: inactive
[4]
  Potency: inactive

## CN1CC(O)c2cc(N=NC(N)=O)c(O)cc21 (centres undefined)
[3]
  Potency: inactive
[4]
  Potency: inactive

## CCNC(=O)[C@@H]1CCCN1C(=O)[C@H](CCCN=C(N)N)NC(=O)[C@H](CC(C)C)NC(=O)[C@@H](Cc1c[nH]c2ccccc12)NC(=O)[C@H](Cc1ccc(O)cc1)NC(=O)[C@H](CO)NC(=O)[C@H](Cc1c[nH]c2ccccc12)NC(=O)[C@H](Cc1cnc[nH]1)NC(=O)[C@@H]1CCC(=O)N1
[1]
  Potency: 29.8 µM (active)
[5]
  Potency: inactive
[2]
  Potency: 7.5 µM (active)
[6]
  max activation: -27.8%
[7]
  Potency: inactive
[8]
  Potency: inactive

## CCN(CC)c1ccc(N=Nc2ccc(S(=O)(=O)N(C)C)cc2)c(S(=O)(=O)NCC[n+]2ccccc2)c1
[1]
  Potency: inactive
[2]
  Potency: inactive
[3]
  Potency: inactive
[4]
  Potency: inactive

## CCC(=O)c1ccc2c(c1)N(CCCN1CCN(CCO)CC1)c1ccccc1S2
[1]
  Potency: inactive
[6]
  max activation: -17.5%
[7]
  Potency: 14.1 µM (active)
[8]
  Potency: 25.1 µM (active)

## Cc1c(N)nc(C(CC(N)=O)NCC(N)C(N)=O)nc1C(=O)NC(C(=O)NC(C)C(O)C(C)C(=O)NC(C(=O)NCCc1nc(-c2nc(C(=O)NCCCN[C@@H](C)c3ccccc3)cs2)cs1)C(C)O)C(O[C@@H]1O[C@@H](CO)[C@@H](O)[C@H](O)[C@@H]1O[C@H]1O[C@H](CO)[C@@H](O)[C@H](OC(N)=O)[C@@H]1O)c1cnc[nH]1 (some centres undefined)
[2]
  Potency: inactive
[4]
  PLD induction: 1.81% [at 7.66 µM]

## COc1ccc2c(c1)N(C[C@H](C)CN(C)C)c1ccccc1S2
[5]
  Potency: inactive
[3]
  Potency: inactive
[4]
  Potency: 8.91 µM (active)

## C[C@H]1C[C@H]2[C@@H]3CCC4=CC(=O)C=C[C@]4(C)[C@@]3(F)[C@@H](O)C[C@]2(C)[C@@]1(O)C(=O)CCl
[3]
  Potency: inactive
[4]
  Potency: inactive

## CC(O)[C@H]1CC[C@H]2[C@@H]3CC[C@@H]4C[C@@H](O)CC[C@]4(C)[C@H]3CC[C@]12C (some centres undefined)
[1]
  Potency: inactive
[5]
  Potency: inactive
[2]
  Potency: inactive
[3]
  Potency: inactive
[6]
  max activation: 2.94%
[7]
  Potency: inactive
[8]
  Potency: inactive

## CCCC1([C@H](O)C/C=C/[C@H]2[C@H](O)CC(=O)[C@@H]2CCCCCCC(=O)OC)CCC1
[5]
  Potency: inactive
[2]
  Potency: inactive
[4]
  PLD induction: 0.112% [at 7.66 µM]

## CC(CN(C)C)CN1c2ccccc2Sc2ccc(C(F)(F)F)cc21 (centres undefined)
[1]
  Potency: inactive
[5]
  Potency: inactive
[6]
  max activation: 2.66%
[7]
  Potency: 12.6 µM (active)
[8]
  Potency: 25.1 µM (active)

## CC(=O)Nc1c(I)c(C(=O)N[C@H]2C(O)O[C@H](CO)[C@@H](O)[C@@H]2O)c(I)c(N(C)C(C)=O)c1I (some centres undefined)
[1]
  Potency: inactive
[5]
  Potency: inactive
[2]
  Potency: inactive
[3]
  Potency: inactive
[6]
  max activation: -3.77%
[7]
  Potency: inactive
[8]
  Potency: inactive
